In PubChem BioAssay AID1159524 (National Center for Advancing Translational Sciences (NCATS), 2015):
Out of some 410,000 compounds screened, about 5,100 (1.2%) were called active. A call without a number means that no potency is given here. About 8% were inconclusive and are not listed. The sample holds actives, similar compounds and a random draw of the others, so the mix is not that of the screen. Calls come from the whole dose curve; tested in HEK293T cells.

Assay: High Throughput Screening for Foot and Mouth Disease Virus Antivirals; note: read-out not given here; nearly all actives have a fitted effect of over 45% in size
Conditions: FMDV antiviral cell-based qHTS; series mostly up to 57.9 µM
Potency is the fitted concentration of half-maximal effect.

SMILES | Potency
CCN1C[C@]2(COC)C(O)C[C@H](OC)[C@@]34C5C[C@]6(O)C(OC)C(O)[C@](OC(C)=O)(C5C6OC(=O)c5ccccc5)C(C(OC)C23)C14 (stereo partly drawn) | inactive
COc1cc(C)c(CN2CCc3nnc(C(C)NC(=O)c4cccnc4)n3CC2)cc1C (stereo not drawn) | inactive
CN(Cc1cn(Cc2ccc(C(F)(F)F)cc2)nn1)C1CN(Cc2cn(Cc3ccc(C(F)(F)F)cc3)nn2)S(=O)(=O)C1 (stereo not drawn) | 17.8 µM (active)
CCCCCCCCCCCCCCCC(=O)OC/C=C(C)/C=C/C=C(C)/C=C/C1=C(C)CCCC1(C)C | inactive
COc1ccccc1N1CCN(CCCNC(=O)c2cnn(-c3ccccc3Cl)c2C2CCN(C(=O)OC(C)(C)C)CC2)CC1 | inactive
Cc1cc(C)cc(NS(=O)(=O)c2cc3c(cc2C)NC(=O)CO3)c1 | inactive
CCn1cc(CN2CCC(C(=O)Nc3cccc(-c4cccc(Cl)c4)c3)CC2)c(C)n1 | inactive
NCCCCCC(=O)N/N=C/c1ccc2nccnc2c1 | inactive
CC(=O)c1ccc(NC(=O)CCc2nc(-c3ccc(C)cc3)no2)cc1 | inactive
Cc1ccccc1Cn1nc(C)c(NC(=O)c2cc(-c3ccc(F)cc3)on2)c1C | inactive
COC(=O)c1ccccc1NC(=O)Cn1c(=O)cc(C)c2c(C)nn(-c3cccc(Cl)c3C)c21 | inactive
COc1ccc2[nH]cc(CCNc3ncnc4ccc(-c5ccccc5CN(C)C)cc34)c2c1 | inactive
Cc1n[nH]c(C)c1S(=O)(=O)N1CCCC(C(=O)NCC2COc3ccccc3O2)C1 (stereo not drawn) | inactive
CN1CCN2c3ccccc3Cc3ccccc3[C@@H]2C1 | inactive
COCCN1CCN(C(=O)c2sc3ncnc(NCC4CCCO4)c3c2C)CC1 (stereo not drawn) | inactive
CN(C)C1=NC[C@H](Cc2ccccc2)N1CCc1ccc(F)cc1 | inactive
CCc1nc(C)cn1S(=O)(=O)c1cc([N+](=O)[O-])ccc1Cl | 20 µM (active)
COc1cccc(NC(=S)C(C#N)=C2N(C)c3ccccc3N2C)c1 | inactive
CCS(=O)(=O)N1CCc2cc(C(=O)N3CCN(c4ccccc4OC)CC3)ccc21 | inactive
CCS(=O)(=O)N(C)[C@@H]1c2cc(C#N)ccc2OC(C)(C)[C@H]1O | inactive
CCOC(=O)C1=C(c2ccc(OC)cc2)C(=O)c2ccccc2C1=O | 3.55 µM (active)
CCCCCn1c(SCCC(C)C)nc2c1c(=O)[nH]c(=O)n2C | 39.8 µM (active)
CC(=O)Nc1cccc(OCC(=O)/C=C2\N(C)c3ccccc3C2(C)C)c1 | 25.1 µM (active)
COc1ccccc1CNc1nc2ccc(Cl)cc2n2cnnc12 | inactive

SMILES | Potency
O=C(COC(=O)C1(c2ccc(F)cc2)CCCC1)N1CCNC1=O | inactive
CCNC(=O)Cn1nc(C)n2c(cc3c(OC)cccc32)c1=O | inactive
CN(CC(=O)Nc1cccc(C(F)(F)F)c1)S(=O)(=O)c1cccs1 | inactive
Cn1cnc([N+](=O)[O-])c1Sc1n[nH]c(N)n1 | inactive
COc1ccc(OC)c(NC(=O)c2ccc3c(c2)C(=O)N(c2ccc(OC(C)=O)cc2)C3=O)c1 | inactive
CCOC(=O)c1c(NC(=O)c2cc(-c3ccc(Cl)cc3)on2)sc2c1CCCC2 | inactive
COc1ccccc1C(=O)N[C@@H]1c2ccccc2C2(CCN(Cc3nc(C(C)C)cs3)CC2)[C@H]1O | 11.2 µM (active)
CC(=O)c1ccc(NC(=O)c2nc3nc(C)cc(C(F)F)n3n2)cc1 | inactive
Fc1cccc(/C=N\N=C/c2cccc(F)c2)c1 | inactive
CCN(CC)c1ccc(NC(=O)CN2CCN(c3ccccn3)CC2)cc1 | inactive
O=C(O)c1ccc2c(c1)C(=O)N(c1ccc(/C=C/C(=O)c3ccccc3)cc1)C2=O | 14.1 µM (active)
CCOC(=O)C1CCCN(C(=O)c2ccc(-n3ccc4ccccc43)s2)C1 (stereo not drawn) | inactive
CCc1ccc(OCC(=O)N2CCN(CC(=O)Nc3ccccc3Cl)CC2)cc1 | inactive
N[C@H](Cc1o[nH]c(=O)c1Cl)C(=O)O | inactive
NCCCNCCCCN(CCCN)/[N+]([O-])=N/O | inactive
CCOc1ccccc1NC(=O)C1=C(C)Nc2ncnn2C1c1ccc(NC(C)=O)cc1 (stereo not drawn) | inactive
C#Cc1cc(N2CCN(C(=O)c3ccoc3)CC2)n2nc(-c3cccc(Cl)c3)cc2n1 | 11.2 µM (active)
Cc1csc(-c2coc3cc(O[C@@H]4O[C@H](CO)[C@@H](O)[C@@H](O)[C@H]4O)ccc3c2=O)n1 | inactive
C1CC[C@H]([C@@]23C[C@H](C[C@H]4CCCN[C@H]42)[C@@H]2CCCCN2C3)NC1 | inactive
O=S(=O)(NCCc1nnc2ccc(SCc3ccc(Cl)cc3Cl)nn12)c1ccccc1 | inactive
CCCc1nc2c([nH]1)C(c1cccnc1)C(C#N)=C(N)O2 (stereo not drawn) | inactive
COc1ccc(OC)c(-c2csc(-c3c(N)c(C(=O)c4ccccc4)n4ccccc34)n2)c1 | inactive
O=C(CSc1c2c(nc3ccc(Cl)cc13)CCCC2)NCc1ccco1 | 25.1 µM (active)
Cc1ccc(C)c(N2CCN(C(=O)Cn3ncc4c(=O)oc5ccc(C)cc5c43)CC2)c1 | inactive
